Source: PubChem (National Center for Advancing Translational Sciences (NCATS))
KDM4E inh = qHTS Assay for Inhibitors of Human Jumonji Domain Containing 2E (JMJD2E); Lysine-specific demethylase 4E (Homo sapiens), B2RXH2; JMJD2E catalytic domain, FDH-coupled NADH fluorescence (FDH is formaldehyde dehydrogenase); Potency, µM (series often up to 57.1 µM), without a hit: at the top dose activity change, negative = inhibition, most hits filed as inhibitors; actives 1.6% (n = 230,000);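 also: 0% = wells with enzyme and -100% = buffer wells without enzyme; nearly all actives have a fitted effect of over 50% in size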
Target sequence (B2RXH2 1-337 limits assumed): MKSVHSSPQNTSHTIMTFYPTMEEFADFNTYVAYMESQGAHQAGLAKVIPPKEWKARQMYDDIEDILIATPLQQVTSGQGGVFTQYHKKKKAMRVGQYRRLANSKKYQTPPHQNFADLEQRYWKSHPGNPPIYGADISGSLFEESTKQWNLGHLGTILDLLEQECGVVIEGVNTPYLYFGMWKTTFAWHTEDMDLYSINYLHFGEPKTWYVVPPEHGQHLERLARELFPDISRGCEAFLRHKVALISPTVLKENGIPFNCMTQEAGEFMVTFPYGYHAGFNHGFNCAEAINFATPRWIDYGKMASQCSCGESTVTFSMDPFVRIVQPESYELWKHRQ
Tau fluor cs = Counterscreen qHTS for Inhibitors of Tau Fibril Formation, Fluorescence Polarization. tau K18 P301L Alexa594 fluorescence, heparin fibrillization. Potency, µM (top dose mostly 57.7 µM), for inactives: top-dose activity change, negative = decrease. actives 0.93% (n = 280,000). AID 1463, 2008; active = well fitted curve in the direction sought with a large enough effect; inconclusive = small, poorly fitted or top-dose-only effect, or another doubt; inactive = no such curve, though single readings can be large; an effect the other way counts as inactive or inconclusive; also: nearly all actives have a fitted effect of over 55% in size
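Human tau K18 P301L (15 uM unlabeled, 0.24 uM Alexa 594-labeled) in 100 mM sodium acetate pH 7 with 20 uM heparin, 6 hr at 37 C. ThT 30 uM added, 1 hr ambient; Alexa 594 FP and total fluorescence read at 555/632 nm.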
Tau ThT inhib = qHTS for Inhibitors of Tau Fibril Formation, Thioflavin T Binding | Microtubule-associated protein tau (Homo sapiens), P10636 | recombinant tau K18 P301L (four-repeat tau fragment), heparin-induced fibrillization, ThT fluorescence | Potency, µM (top dose mostly 57.4 µM), inactives show at the top dose activity, negative = inhibition, hits mostly inhibitors | actives 2.1% (n = 270,000); active = well fitted curve in the direction sought with a large enough effect; inconclusive = small, poorly fitted or top-dose-only effect, or another doubt; inactive = no such curve, though single readings can be large; an effect the other way counts as inactive or inconclusive; also: nearly all actives have a fitted effect of over 55% in size
Target sequence (P10636 561-689 P618L limits assumed): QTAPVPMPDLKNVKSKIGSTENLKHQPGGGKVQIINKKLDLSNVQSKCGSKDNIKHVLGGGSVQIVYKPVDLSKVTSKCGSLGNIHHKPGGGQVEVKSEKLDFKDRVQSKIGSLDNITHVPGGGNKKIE
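Aggregation was driven by heparin (20 uM final) acting on recombinant tau […] bearing P301L in 100 mM sodium acetate pH 7; fibrils were detected with Thioflavin T.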
HPGD inh = qHTS Assay for Inhibitors of HPGD (15-Hydroxyprostaglandin Dehydrogenase). 15-hydroxyprostaglandin dehydrogenase [NAD(+)] (Homo sapiens), P15428. purified HPGD, NADH fluorescence kinetic, PGE2 substrate. Potency, µM, for inactives: at the top dose activity change, negative = inhibition, usual class: inhibitors. actives 4.3% (n = 150,000). AID 894, 2007
Target sequence (P15428 whole entry, looked up): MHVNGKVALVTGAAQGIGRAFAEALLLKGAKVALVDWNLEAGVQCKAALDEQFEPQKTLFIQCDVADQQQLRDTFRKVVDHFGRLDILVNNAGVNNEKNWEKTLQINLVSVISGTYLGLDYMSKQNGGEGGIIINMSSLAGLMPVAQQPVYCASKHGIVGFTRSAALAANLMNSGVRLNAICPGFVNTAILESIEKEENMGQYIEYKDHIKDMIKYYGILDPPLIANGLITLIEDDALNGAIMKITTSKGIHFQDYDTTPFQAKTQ
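NADH formation kinetics: reaction with 30 uM PGE2 and 1 mM NAD+ (final), 20 nM enzyme, Tris-HCl pH 8 with Tween 20, after 15 min compound preincubation at room temperature. Fluorescence change, last versus first of five reads.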
Tau FP inhib = qHTS for Inhibitors of Tau Fibril Formation, Fluorescence Polarization | actives 0.39% (n = 280,000) | K18 P301L tau heparin fibrillization, Alexa594 FP, 6 h | AID 1468, 2008 | Potency, µM (titrated, usually from 57.7 µM), for the others: at the top dose activity, negative = inhibition, actives largely listed as inhibitors; active = well fitted curve in the direction sought with a large enough effect; inconclusive = small, poorly fitted or top-dose-only effect, or another doubt; inactive = no such curve, though single readings can be large; an effect the other way counts as inactive or inconclusive; also: nearly all actives have a fitted effect of over 55% in size
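Steps: dispense K18 P301L tau (15 uM plus 0.24 uM Alexa 594 tracer, final) in pH 7 sodium acetate; add compound; add heparin (20 uM final); incubate 6 hr, 37 C; add ThT (30 uM final); after 1 hr ambient, read FP.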
ALDH1A1 block = qHTS Assay for Inhibitors of Aldehyde Dehydrogenase 1 (ALDH1A1); actives 7.3% (n = 220,000); AID 1030, 2008; Potency, µM (doses to about 75.3 µM), inactives show at the highest dose activity, negative = inhibition, hits mostly inhibitors; Purified ALDH1A1, NADH fluorescence, propionaldehyde substrate; Aldehyde dehydrogenase 1A1 (Homo sapiens), P00352;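 also: plate controls were no enzyme wells and a reference inhibitor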
Active calls of the source: *; [ ] = dose if it differs, or a comment. Sampled rows, rich in hits. Any-hit rate of the full collection: about 9.9%. Unless noted, calls follow the shape of the dose curve; as a rule, active = well fitted inhibition curve with a large enough effect (not every such curve was filed as active); inconclusive = small, poorly fitted or top-dose-only effect, or another doubt; inactive = no such curve, though single readings can be large or run the other way. Unless noted, % is scaled to controls: 0 for no effect and ±100 for the full control effect; potency is read from the fitted curve at half-maximal effect.

What do the screens show for `CCOc1ccc2nc(SC3CC(=O)N(c4ccccc4)C3=O)sc2c1` (centres undefined)?
KDM4E inh: inconclusive; Tau fluor cs: -15.7%; Tau ThT inhib: inconclusive; HPGD inh: -21.7%; Tau FP inhib: 5.8%; ALDH1A1 block: 14.1µM*

Results for COCCNC(=O)c1ccc(NC(C)=O)cc1 ?
KDM4E inh: 2.1%; Tau fluor cs: 0.9%; Tau ThT inhib: -1.9%; HPGD inh: 20µM*; Tau FP inhib: 3.5%; ALDH1A1 block: -2.5%

How did O=C(CN1CCCc2ccccc21)N/N=C/c1c(O)ccc2ccccc12 do in these assays?
KDM4E inh: inconclusive; Tau fluor cs: 14.1µM*[quencher]; Tau ThT inhib: inconclusive; HPGD inh: inconclusive; Tau FP inhib: 14.6%; ALDH1A1 block: -1.4%

What do the screens show for `Cc1ccccc1Nc1nc(NCc2ccco2)c2ccccc2n1`?
KDM4E inh: inconclusive; Tau fluor cs: inconclusive; Tau ThT inhib: inconclusive; Tau FP inhib: 13.2%; ALDH1A1 block: inconclusive

What do the screens show for `COc1ccccc1OCCN1C(=O)S/C(=C\c2ccco2)C1=O`?
KDM4E inh: -3.1%; Tau fluor cs: -27.0%; Tau ThT inhib: inconclusive; HPGD inh: -14.4%; Tau FP inhib: -4.1%; ALDH1A1 block: -17.9%

What do the screens show for `N#Cc1ccc(OC(=O)c2cc(-c3ccc4c(c3)OCCO4)on2)cc1`?
Tau fluor cs: -10.3%; Tau ThT inhib: -17.7%; Tau FP inhib: -0.7%

How did O=C(COC(=O)c1cccnc1Cl)c1ccccc1 do in these assays?
KDM4E inh: 9.1%; Tau fluor cs: 3.6%; Tau ThT inhib: 1.9%; HPGD inh: -14.9%; Tau FP inhib: -2.1%; ALDH1A1 block: -9.1%

Results for CCN(CC)C(=O)C1CCCN(c2ccccc2[N+](=O)[O-])C1 (centres undefined) ?
KDM4E inh: 1.9%; Tau fluor cs: 5.5%; Tau ThT inhib: -4.7%; Tau FP inhib: 3.4%; ALDH1A1 block: 12.6µM*

Results for Cc1ccc(NC(=O)CCSc2nc(C)cc(C)n2)cc1 ?
KDM4E inh: 1.6%; Tau fluor cs: -9.8%; Tau ThT inhib: -16.7%; HPGD inh: -0.2%; Tau FP inhib: 3.7%; ALDH1A1 block: -1.4%

What do the screens show for `O=c1/c(=C\c2ccc(O)cc2)sc2nc(-c3ccccc3)c(-c3ccccc3)n12`?
KDM4E inh: -3.1%; Tau fluor cs: inconclusive; Tau ThT inhib: inconclusive; Tau FP inhib: inconclusive

How did O=[N+]([O-])c1ccc(C2NS(=O)(=O)N=C3CCCCCN32)cc1 (centres undefined) do in these assays?
KDM4E inh: inconclusive; Tau fluor cs: 3.1%; Tau ThT inhib: -17.4%; Tau FP inhib: -7.1%; ALDH1A1 block: 28.2µM*

How did COc1ccc(CCNC(=O)c2cc(=O)[nH]c3ccc(S(=O)(=O)N4CCCCC4C)cc23)cc1OC (centres undefined) do in these assays?
Tau fluor cs: -15.8%; Tau ThT inhib: 1.7%; Tau FP inhib: -13.3%

Results for O=S(=O)(c1ccc(Cl)nc1)N1CCN(c2ncccn2)CC1 ?
KDM4E inh: -1.2%; Tau fluor cs: 7.9%; Tau ThT inhib: 2.4%; Tau FP inhib: -4.4%

How did O=C(O)c1ccc(Sc2nnc(-c3cccc(Br)c3)o2)c([N+](=O)[O-])c1 do in these assays?
KDM4E inh: 2.2%; Tau fluor cs: -19.5%; Tau ThT inhib: inconclusive; HPGD inh: 14.1µM*; Tau FP inhib: 4.2%; ALDH1A1 block: 15.1%

What do the screens show for `O=C(c1cccc(Cl)c1)N1CCN(c2ncnc3c2cnn3-c2ccccc2)CC1`?
KDM4E inh: inconclusive; Tau fluor cs: -5.1%; Tau ThT inhib: -11.4%; Tau FP inhib: inconclusive; ALDH1A1 block: 7.94µM*

Results for CCN1C(=O)C(O)(C2COC(C)(C)CC2=O)c2cc(Br)ccc21 (centres undefined) ?
KDM4E inh: 2.4%; Tau fluor cs: 4.5%; Tau ThT inhib: -16.7%; HPGD inh: -12.6%; Tau FP inhib: 1.1%; ALDH1A1 block: 8.91µM*

Results for CCS(=O)(=O)c1ccc(O)c(NC(=O)c2cc(OC)c(OC)c(OC)c2)c1 ?
KDM4E inh: 2.1%; Tau fluor cs: -2.7%; Tau ThT inhib: -13.5%; HPGD inh: -17.4%; Tau FP inhib: -5.9%; ALDH1A1 block: 15.8µM*

Results for Cc1ccc(S(=O)(=O)N2CCN(Cc3ccccc3)CC2)c(C)c1NS(C)(=O)=O ?
Tau fluor cs: 9.1%; Tau ThT inhib: 17.3%; Tau FP inhib: 2.3%

Results for CC(=O)Nc1cccc(C)c1 ?
HPGD inh: -9.4%; ALDH1A1 block: -4.5%

Results for CCCCc1ccc(/C=C2\C(=O)c3ccccc3C(O)=C2C(=O)OCC)cc1 ?
KDM4E inh: inconclusive; Tau fluor cs: inconclusive; Tau ThT inhib: 17.8µM*; HPGD inh: 8.91µM*; Tau FP inhib: inconclusive; ALDH1A1 block: inconclusive

What do the screens show for `COc1ccc(/C=C2\SC(=S)N(C(Cc3ccccc3)C(=O)O)C2=O)cc1` (centres undefined)?
KDM4E inh: -2.0%; Tau fluor cs: -7.2%; Tau ThT inhib: inconclusive; Tau FP inhib: -11.4%; ALDH1A1 block: inconclusive

What do the screens show for `Cc1ccc(NCCC(=O)c2ccc(Cl)cc2)cc1`?
KDM4E inh: 5.3%; Tau fluor cs: -4.5%; Tau ThT inhib: -19.5%; HPGD inh: -1.9%; Tau FP inhib: 9.1%; ALDH1A1 block: 1.41µM*

What do the screens show for `Cn1nnnc1SC1CC(=O)N(c2ccccc2)C1=O` (centres undefined)?
KDM4E inh: 0.9%; Tau fluor cs: 5.9%; Tau ThT inhib: inconclusive; Tau FP inhib: -0.5%; ALDH1A1 block: 1.58µM*

Results for COc1ccc(/C=C/C=N/NC(=O)COc2ccc(OC)cc2)cc1 ?
KDM4E inh: -8.2%; Tau fluor cs: -14.0%; Tau ThT inhib: inconclusive; HPGD inh: -10.4%; Tau FP inhib: -1.4%; ALDH1A1 block: 3.6%
